According to PubChem BioAssay (NCI):
The panel holds about 83,000 compounds, 20% with a hit somewhere; the sample as a whole holds those more often.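 Cell lines were cultured in 96-well plates, exposed to a single compound concentration, and assessed for percent growth 48 hours later.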 Activity calls are given as the source filed them. Rule for the calls: active = growth percent below 10; inactive = the rest.

How the values were obtained:
Experiment in all cases: NCI-60 one-dose screen, 48 h (100 = growth as untreated, 0 = no growth, -100 = all killed)
Details in all cases: 10 µM unless noted
NCI-H23 lung = tested on: NCI-H23 lung
NCI-H226 lung = tested on: NCI-H226 lung
NCI-H322M lung = tested on: NCI-H322M lung
HOP-62 NSCLC = tested on: HOP-62 NSCLC
NCI-H460 lung = tested on: NCI-H460 lung
HOP-92 NSCLC = tested on: HOP-92 NSCLC
NCI-H522 lung = tested on: NCI-H522 lung
A549/ATCC NSCLC = tested on: A549/ATCC NSCLC
786-0 renal = tested on: 786-0 renal
COLO 205 colon = tested on: COLO 205 colon

Measured: growth

COc1ccc(C(=NN=C(N)N)c2ccc(OC)cc2)cc1
active: HOP-92 NSCLC 3.59% | COLO 205 colon -7.03%
inactive: NCI-H23 lung 41.3% | NCI-H226 lung 50.3% | NCI-H322M lung 49% | HOP-62 NSCLC 36.6% | NCI-H460 lung 29.8% | NCI-H522 lung 34% | A549/ATCC NSCLC 46.1% | 786-0 renal 45.4%

COc1ccc(-c2nc(SCC(=O)Nc3nc(-c4ccccc4)cs3)[nH]c(=O)c2C#N)cc1
inactive: NCI-H23 lung 88.3% | NCI-H226 lung 85% | NCI-H322M lung 90.7% | HOP-62 NSCLC 82.4% | NCI-H460 lung 114% | HOP-92 NSCLC 81.5% | NCI-H522 lung 84% | A549/ATCC NSCLC 104% | 786-0 renal 100% | COLO 205 colon 112%

COc1ccc2oc3c(C)c4c(c(C)c3c2c1)C(=O)N(Cc1ccccc1)C4=O
inactive: NCI-H23 lung 93.3% | NCI-H226 lung 90.1% | NCI-H322M lung 92.4% | HOP-62 NSCLC 88.9% | NCI-H460 lung 69.4% | HOP-92 NSCLC 85.5% | NCI-H522 lung 87.5% | A549/ATCC NSCLC 83.9% | 786-0 renal 114% | COLO 205 colon 84.7%

N[C@@H](CCCCNCC(=O)O)C(=O)O
inactive: NCI-H23 lung 95.1% | NCI-H226 lung 98.4% | NCI-H322M lung 110% | HOP-62 NSCLC 101% | NCI-H460 lung 103% | HOP-92 NSCLC 64.5% | NCI-H522 lung 96.3% | A549/ATCC NSCLC 101% | 786-0 renal 97.2% | COLO 205 colon 111%

COc1cc(-c2nc(N3CCN(C)CC3)c3ccccc3n2)cc(OC)c1OC
inactive: NCI-H23 lung 74.4% | NCI-H226 lung 66.2% | NCI-H322M lung 84.4% | HOP-62 NSCLC 47.3% | NCI-H460 lung 84.5% | HOP-92 NSCLC 44.3% | A549/ATCC NSCLC 72.5% | 786-0 renal 47.5% | COLO 205 colon 81.5%
active: NCI-H522 lung 8.58%

N/C(=N\c1nc2ccccc2s1)NC(=O)Nc1cccc(Cl)c1
inactive: NCI-H23 lung 59.4% | NCI-H226 lung 55.3% | NCI-H322M lung 53.3% | HOP-62 NSCLC 36.8% | NCI-H460 lung 15.1% | HOP-92 NSCLC 51.6% | NCI-H522 lung 17.1% | A549/ATCC NSCLC 40.4% | 786-0 renal 34.8% | COLO 205 colon 26.2%

CCOC(=O)c1c(/C=C/C(=O)O)nc2ccccc2c1/C=C/c1ccccc1
inactive: NCI-H23 lung 50.3% | NCI-H226 lung 53.8% | NCI-H322M lung 72.7% | HOP-62 NSCLC 63.3% | NCI-H460 lung 28.5% | HOP-92 NSCLC 60.1% | NCI-H522 lung 40.9% | A549/ATCC NSCLC 70.7% | 786-0 renal 54.9% | COLO 205 colon 84%

Cc1cccc(Cc2cnc(NC(=O)/C=C/c3ccco3)s2)c1
active: NCI-H460 lung 3.34% | NCI-H522 lung -12% | COLO 205 colon 2.49%
inactive: NCI-H23 lung 28.2% | NCI-H226 lung 50.3% | NCI-H322M lung 37.8% | HOP-62 NSCLC 23.7% | HOP-92 NSCLC 78% | A549/ATCC NSCLC 20% | 786-0 renal 36%

CCCCn1c(=O)c2c(nc3n2CCCN3CCc2ccc(OCC(=O)NCCN(CC)CC)cc2)n(CCCC)c1=O
inactive: NCI-H23 lung 68.7% | NCI-H226 lung 72.9% | NCI-H322M lung 94.4% | HOP-62 NSCLC 56.1% | NCI-H460 lung 56.9% | HOP-92 NSCLC 27.8% | NCI-H522 lung 44.1% | A549/ATCC NSCLC 64.2% | 786-0 renal 11.3% | COLO 205 colon 25.7%

COc1ccc(-c2nc(SC(C)C)nc(NNC(N)=S)c2C#N)cc1
inactive: NCI-H23 lung 69.7% | NCI-H226 lung 86.4% | NCI-H322M lung 91.3% | HOP-62 NSCLC 63.7% | NCI-H460 lung 22.4% | HOP-92 NSCLC 41.2% | NCI-H522 lung 12.8% | A549/ATCC NSCLC 49.2% | 786-0 renal 85% | COLO 205 colon 99.9%

Cc1c(C(=O)NC(Cc2ccccc2)C(O)C(=O)NCc2ccc(F)cc2)[nH]c2ccccc2c1=O (stereo not given)
inactive: NCI-H23 lung 99.8% | NCI-H226 lung 105% | NCI-H322M lung 101% | HOP-62 NSCLC 99.2% | NCI-H460 lung 104% | HOP-92 NSCLC 108% | NCI-H522 lung 93.5% | A549/ATCC NSCLC 101% | 786-0 renal 104% | COLO 205 colon 111%

O=C1Nc2ccccc2/C1=C/c1cn(C(=O)c2c(Cl)cccc2Cl)c2ccccc12
inactive: NCI-H23 lung 56.9% | NCI-H226 lung 48.2% | NCI-H322M lung 90.4% | HOP-62 NSCLC 88.8% | NCI-H460 lung 71.2% | HOP-92 NSCLC 49.1% | NCI-H522 lung 55.3% | A549/ATCC NSCLC 36.7% | 786-0 renal 57.1% | COLO 205 colon 41.7%

O=c1cc(C2NNC(=S)N2)c2ccc3ccccc3c2o1 (stereo not given)
inactive: NCI-H23 lung 91.6% | NCI-H226 lung 101% | NCI-H322M lung 101% | HOP-62 NSCLC 95.1% | NCI-H460 lung 98.6% | HOP-92 NSCLC 103% | NCI-H522 lung 87.1% | A549/ATCC NSCLC 108% | 786-0 renal 100% | COLO 205 colon 104%

Cc1cc(NCc2cc(Nc3ccnc4cc(Cl)ccc34)ccc2F)nc(N2CCCC2)n1
active: HOP-62 NSCLC -13.3% | NCI-H460 lung -51.7% | NCI-H522 lung -40.3% | A549/ATCC NSCLC 8.66% | 786-0 renal -83.9% | COLO 205 colon -78.4%
inactive: NCI-H23 lung 32.9% | NCI-H226 lung 65.8% | NCI-H322M lung 30.6% | HOP-92 NSCLC 41.3%

COc1cc(/C=C/C(=O)c2c(C)nc3ccccc3c2C)ccc1OCCCN1CCN(C(=O)c2ccco2)CC1
inactive: NCI-H23 lung 58.1% | NCI-H226 lung 63.2% | NCI-H322M lung 91.8% | HOP-62 NSCLC 91.5% | NCI-H460 lung 98.2% | HOP-92 NSCLC 70% | NCI-H522 lung 57.7% | A549/ATCC NSCLC 79% | 786-0 renal 85.9% | COLO 205 colon 99.1%

CC1SC(c2ccc(OCc3ccccc3)cc2)N(NC(=O)C(O)(c2ccccc2)c2ccccc2)C1=O (stereo not given)
inactive: NCI-H23 lung 61% | NCI-H226 lung 84.5% | NCI-H322M lung 49.1% | HOP-62 NSCLC 79% | NCI-H460 lung 38.5% | HOP-92 NSCLC 50.7% | NCI-H522 lung 24.4% | A549/ATCC NSCLC 49.3% | 786-0 renal 59.6% | COLO 205 colon 30.8%

NC[C@H](O)c1ccc(O)c(O)c1
inactive: NCI-H23 lung 98.8% | NCI-H226 lung 109% | NCI-H322M lung 110% | HOP-62 NSCLC 105% | NCI-H460 lung 103% | HOP-92 NSCLC 65.8% | NCI-H522 lung 102% | A549/ATCC NSCLC 109% | 786-0 renal 108% | COLO 205 colon 109%

O=C(O)CN1C(=O)CCC1=O
inactive: NCI-H23 lung 104% | NCI-H226 lung 101% | NCI-H322M lung 123% | HOP-62 NSCLC 97.1% | NCI-H460 lung 115% | HOP-92 NSCLC 97.2% | NCI-H522 lung 103% | A549/ATCC NSCLC 98.4% | 786-0 renal 105% | COLO 205 colon 118%

COc1ccc(N2CCN(c3nc(-c4cc(OC)c(OC)c(OC)c4)nc4ccccc34)CC2)cc1
inactive: NCI-H23 lung 81.1% | NCI-H226 lung 78.4% | NCI-H322M lung 91.4% | HOP-62 NSCLC 83.9% | NCI-H460 lung 87% | HOP-92 NSCLC 56.6% | NCI-H522 lung 55.1% | A549/ATCC NSCLC 80.5% | 786-0 renal 85.7% | COLO 205 colon 62.9%

Cc1ccccc1NC(=O)N/C(N)=N/c1nc(C)c(C)s1
inactive: NCI-H23 lung 42.7% | NCI-H226 lung 60% | NCI-H322M lung 46.2% | HOP-62 NSCLC 43.9% | NCI-H460 lung 10.5% | HOP-92 NSCLC 73.6% | NCI-H522 lung 16.3% | A549/ATCC NSCLC 40.2% | 786-0 renal 51.4% | COLO 205 colon 10.1%

Cc1ccc(N(C(=O)CCc2c[nH]c3ccccc23)[C@H](C(=O)Nc2ccc(Cl)cc2)c2cccc([N+](=O)[O-])c2)cc1
inactive: NCI-H23 lung 92.8% | NCI-H226 lung 74.9% | NCI-H322M lung 79.1% | HOP-62 NSCLC 68% | NCI-H460 lung 98.2% | HOP-92 NSCLC 75.9% | NCI-H522 lung 64.2% | A549/ATCC NSCLC 73.8% | 786-0 renal 90.5% | COLO 205 colon 95%

O=C(O)C1CCC(=O)N1C(=O)OCc1ccccc1 (stereo not given)
inactive: NCI-H23 lung 93.7% | NCI-H226 lung 94.1% | NCI-H322M lung 94% | HOP-62 NSCLC 94.2% | NCI-H460 lung 106% | HOP-92 NSCLC 98.7% | NCI-H522 lung 92.8% | A549/ATCC NSCLC 96.7% | 786-0 renal 93% | COLO 205 colon 124%

O=C(NC(CSSCC(NC(=O)c1ccccc1)C(=O)O)C(=O)O)c1ccccc1 (stereo not given)
inactive: NCI-H23 lung 101% | NCI-H226 lung 98.7% | NCI-H322M lung 103% | HOP-62 NSCLC 95.6% | NCI-H460 lung 107% | HOP-92 NSCLC 88.3% | NCI-H522 lung 92.4% | A549/ATCC NSCLC 104% | 786-0 renal 105% | COLO 205 colon 114%

Cc1ccc(C(=NN=C(N)N)c2ccc(C)cc2)cc1
active: NCI-H23 lung -14.5% | NCI-H460 lung 2.86% | HOP-92 NSCLC -0.938% | NCI-H522 lung -13.8% | 786-0 renal -25% | COLO 205 colon -83.2%
inactive: NCI-H226 lung 12.3% | NCI-H322M lung 30.5% | HOP-62 NSCLC 13.1% | A549/ATCC NSCLC 11.1%

COc1ccc(CN2C(=O)C(Cl)=C(Nc3cccc(C(F)(F)F)c3)C2=O)cc1
active: HOP-92 NSCLC -17.2%
inactive: NCI-H23 lung 36.8% | NCI-H226 lung 49.5% | NCI-H322M lung 84.3% | HOP-62 NSCLC 28.3% | NCI-H460 lung 22% | NCI-H522 lung 40.6% | A549/ATCC NSCLC 59.2% | 786-0 renal 37.8% | COLO 205 colon 36.5%

Cc1ccc(C(=O)CSc2nc(-c3ccc(Br)cc3)c(C#N)c(=O)[nH]2)cc1
inactive: NCI-H23 lung 92.6% | NCI-H226 lung 101% | NCI-H322M lung 100% | HOP-62 NSCLC 89.1% | NCI-H460 lung 102% | HOP-92 NSCLC 92.2% | NCI-H522 lung 90% | A549/ATCC NSCLC 101% | 786-0 renal 98.7% | COLO 205 colon 102%

O=C(Nc1cccc(C(F)(F)F)c1)Nc1cccc(C(F)(F)F)c1
active: NCI-H23 lung 1.97% | NCI-H226 lung -1.66% | HOP-62 NSCLC -1.14% | NCI-H460 lung 5.08% | HOP-92 NSCLC -16.2% | NCI-H522 lung -35% | A549/ATCC NSCLC -1.94% | 786-0 renal 8.34% | COLO 205 colon -85.2%
inactive: NCI-H322M lung 16.7%
